Sampled rows, rich in hits. Any-hit rate of the full collection: about 1.2%.
RN4220 kill: S. aureus RN4220 growth inhibition. OD600, 16 h. inhibition, % (test concentration not listed). hit rate 0.33% among 330,000; in the data active = inhibition above about 85%;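 also: plate controls were untreated cells for no effect and reference antibiotic for full effect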
PriA SSB inh: blocks PriA binding to SSB C-terminal tail; AlphaScreen SSBct-PriA binding, biotinylated peptide; hit rate 0.6% among 430,000; inhibition, % at 33 µM; in the data active = inhibition mostly above about 37%, no sharp cut-off; inactive = mostly below about 20%;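 also: plate controls were negative control peptide for no effect and reference peptide for full effect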
ugtP null kill: growth inhibition of S. aureus ugtP deletion strain; S. aureus RN4220 ugtP deletion, OD600 growth, 16 h; AID 1259309; hit rate 0.54% among 330,000; growth inhibition, % (no concentration beside the values); in the data active = growth inhibition above about 68%;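 also: plate controls were untreated wells for no effect and antibiotic for full effect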
MazEF act: MazEF (E. coli) toxin RNase activation | P0AE70 | AID 504720 | activation, % at 20 µM | hit rate 0.32% among 350,000 | FAM/BHQ RNA-DNA oligo cleavage fluorescence, 5 h; in the data active = activation above about 50%
Target sequence (P0AE70 whole entry, looked up): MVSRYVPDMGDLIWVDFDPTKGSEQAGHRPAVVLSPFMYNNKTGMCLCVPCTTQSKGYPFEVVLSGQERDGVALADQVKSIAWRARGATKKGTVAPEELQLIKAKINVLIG
BJeLR lethal: BJeLR cell viability loss; BJeLR (HRASV12) viability, CellTiter-Glo ATP luminescence, 48 h; inhibition, % (test concentration not listed); hit rate 0.17% among 300,000; AID 1554; in the data active = inhibition above about 50%
Active calls of the source: *; i = inactive; . = no result given.

SMILES | RN4220 kill | PriA SSB inh | ugtP null kill | MazEF act | BJeLR lethal
CC(O)c1ccc2c(c1)OCCOCCN(C)CCOCCO2 (stereo unspecified) | 0 | -9 | -4 | 6 | 6
CCOC(=O)C(CCc1ccccc1)NC(C)C(=O)N1Cc2ccccc2CC1C(=O)O (stereo unspecified) | 4 | . | 1 | . | .
COc1ccc(-c2nn(-c3ccccc3)cc2/C=N/NC(=O)c2ccc(Br)o2)cc1 | . | . | . | -2 | -13
COc1ccc(NC(=O)c2cccc(NS(=O)(=O)c3ccccc3)c2)cc1 | 3 | -12 | 5 | 7 | 4
Cc1ccc(CNC(=O)c2ccc(CNS(=O)(=O)c3ccc4c(c3)C(C)(C)C(=O)N4C)cc2)o1 | 5 | -9 | -2 | 102* | 5
Oc1ccc(CSC2CCCCC2)c2cccnc12 | . | 69* | . | . | .
CC(C)c1ccccc1NC(=S)NCc1nc2ccccc2[nH]1 | 1 | 11 | -7 | -10 | -2
CC(=O)Oc1ccc2c(c1)O/C(=C\c1ccncc1)C2=O | . | 2 | . | -617 | -11
CC(=O)OC1CC[C@@]2(C)C(=CCC3C2CC[C@]2(C)C(=O)CCC32)C1 (stereo partly specified) | -5 | . | 87* | . | .
CC1(C)CC(=O)c2sc(NC(=O)Cc3cccs3)nc2C1 | -1 | -13 | 0 | -7 | 4
Cc1ccccc1-c1nc(CN2CCSCC2)c(C)o1 | 3 | -3 | 0 | -14 | -4
Cc1ccc(C)c(-c2nnc(NC(=O)c3ccc([N+](=O)[O-])o3)o2)c1 | 6 | 10 | 90* | -1 | 1
O=C(NCCC(O)c1ccc2c(c1)OCO2)c1ccc(Cl)s1 (stereo unspecified) | . | 37* | . | . | .
CCCCn1c(=O)c(C(=O)Nc2cnccn2)c(O)c2ccccc21 | 68 | 2 | 83* | -7 | -11
Cc1ccc(S(=O)(=O)c2ccccc2)cc1S | . | . | . | . | -6
COc1ccc(S(=O)(=O)N(CC(C)C)C2CCS(=O)(=O)C2)cc1OC (stereo unspecified) | 1 | 38* | 4 | -1 | 3
Cc1ccc(SCCC(=O)Nc2nnc(-c3ccccn3)o2)cc1 | . | 10 | . | . | .
O=C(Nc1nc2c(s1)CCCC2)C1CCN(c2ccc(-n3cccn3)nn2)CC1 | . | 48* | . | . | .
Cc1ccc(C(=O)OCc2cn(-c3ccccc3)nn2)cc1 | 4 | -14 | -4 | 3 | 2
Nc1c(C(=O)c2ccc(Br)s2)oc2ccccc12 | -1 | -8 | 0 | 64* | -2
Cn1nc(C(F)(F)F)cc1-c1ccc(/C=C(\C#N)C(=O)c2ccccc2)s1 | . | -3 | . | 782* | 2
Cc1cc(Cl)cc2c(N=Nc3ccccc3C(=O)O)c(O)[nH]c12 | -7 | 0 | -2 | -18 | 2
COc1ccccc1CCNC(=O)CSc1ccc(-c2ccc3c(c2)OCO3)nn1 | . | 67* | . | . | .
Fc1cc(-c2ccncc2)c2ncccc2c1 | . | 34 | . | . | .
COCCN(Cc1ccoc1)S(=O)(=O)c1ccc2c(c1)OCCO2 | . | -17 | . | . | .
SMILES | RN4220 kill | PriA SSB inh | ugtP null kill | MazEF act | BJeLR lethal
Cc1ccc(NC(=S)N2CCC(NC(=O)C3CCCCC3)CC2)cc1C | 0 | 2 | -5 | -27 | 5
O=C(CSc1ccc(Cl)cc1)Nc1nnc(-c2ccccn2)o1 | . | 35* | . | . | .
CC(=O)CSc1ncnc2nc[nH]c12 | 4 | -6 | -5 | 3 | 2
Nc1nc(Nc2ccccc2F)sc1C(=O)c1ccccc1 | 11 | 19 | -3 | 4 | 18
CCOC(=O)/C(=C\c1cccnc1)C(=O)c1cc(C(C)=O)c(Nc2ccccc2)s1 | 9 | -3 | -3 | -3 | 53*
CCOc1ccc(/C=C2/C(=N)N3OC(C)=CC3=NC2=O)cc1OC | . | 15 | . | -2 | 4
O=C(O)CN1C(=O)/C(=C\c2cn(-c3ccccc3)nc2-c2ccccc2)SC1=S | . | -13 | . | -25 | -1
CC(C)CNC(=O)/C=C/c1cccs1 | 3 | 6 | 2 | 5 | -12
COc1cccc(CNC(=O)CN2C(=O)CCSc3ccc(S(=O)(=O)N4CCCC4)cc32)c1 | 3 | -11 | 6 | -2 | 1
O=C(Nc1ccccc1)C1=C(c2ccccc2)S(=O)(=O)CCS1(=O)=O | 90* | -14 | 100* | -5 | 12
CCN1CCCC(CO)(Cc2ccccc2)C1 (stereo unspecified) | 5 | -16 | 12 | 8 | 10
O=C(c1cc(C(=O)N2CCOCC2)c2nc3ccccc3n2c1)c1cc(Cl)cc(Cl)c1O | 3 | 0 | -2 | 1 | 0
O=C(/C=C/c1cccc(Cl)c1)c1ccc([N+](=O)[O-])o1 | . | -3 | . | 14 | 107*
CCCCN1CC(=O)N2[C@H]3c4cc(C)ccc4OC[C@@H]3[C@H](c3ccccc3)[C@]2(C)C1=O | . | 2 | . | 87* | .
Cc1[nH][nH]c(=O)c1N=Nc1ccccc1C#N | 13 | . | 8 | . | 0
COCc1cc(Sc2ccc(Cl)cc2)nc(-c2ccccc2)n1 | -12 | 2 | 72 | -5 | 3
CSC1=N/C(=C\c2ccc(C)s2)C(=O)S1 | 1 | 16 | 13 | 532* | -1
Oc1c(CN2CCCCC2)cc(Br)c2cccnc12 | 12 | 78 | -23 | -2 | 6
CCOC(=O)CSc1nc(C(C)C)nc2sc(C)c(C)c12 | 10 | -8 | 89* | -1 | -5
COc1ccccc1C(=O)Oc1ccc2c(c1)O/C(=C\c1ccncc1)C2=O | 7 | -1 | 18 | 206* | 1
O=C(Nc1cc(Cl)ccc1-n1cncn1)c1ccco1 | 4 | 0 | -3 | -2 | 0
Cc1c(C)c2c(OCC(=O)N[C@@H](Cc3ccccc3)C(=O)O)cc3c(c2oc1=O)CCC(C)(C)O3 | 4 | 0 | 7 | 2 | 6
NCCCCC1CNC(=S)N1CC1CCCCC1 (stereo unspecified) | 3 | . | -7 | . | .
O=C(c1ccc(Cn2ccnc2)cc1)N1CCCC[C@H](c2ccc(F)cc2)C1 | . | 32* | . | . | .
NS(=O)(=O)c1ccc(NC(=S)NC(=O)C2CCCCC2)cc1 | 5 | 6 | 89* | -1 | .
SMILES | RN4220 kill | PriA SSB inh | ugtP null kill | MazEF act | BJeLR lethal
CCCCn1c(O)c(/C=C2\C=Nc3ccccc32)c(=O)[nH]c1=O | . | . | . | 255* | -10
Cc1ccc(S(=O)(=O)c2c(NS(=O)(=O)c3ccccc3)n(CCc3ccccc3)c3nc4ccccc4nc23)cc1 | . | 67* | . | . | .
C=CCNC(=O)c1cn(CC)c2cc(N3CCN(C(=O)c4ccco4)CC3)c(F)cc2c1=O | 94* | -4 | 98* | -19 | 7
O=C(c1ccc(Br)cc1)C(CN1CCOCC1)c1ccccc1 (stereo unspecified) | 93* | -37 | 100* | -4 | 22
Cc1cc(=O)oc2c1c(C)nn2-c1nn[nH]n1 | 3 | 58* | 3 | -8 | 2
CS(=O)(=O)c1ccc2nc(NC(=O)c3ccccc3)sc2c1 | 4 | -2 | 9 | 5 | 10

Bioassay records (PubChem)
